Here are results for 48 molecules from the supplement of paper PMC4683952.

SMILES strings stand for the structures. Where a name gives a salt, the structure may show the parent alone. In all, about 1,200 compounds went through this assay and about 50 (4%) showed activity. This is one part of a sample in which actives are shown more often than they occur. A number with no mark means an inactive call. No stated cut-off is given here; in the data, all actives reach 1.3 or more but so do some inactives.

This test has as its system Lgr5 (MarsCy1-Lgr5-EGFP, U2OS). The test is described as follows: cell-surface Lgr5 expression (SCi1 fluorescence, background-subtracted) relative to WT DMSO (fold of DMSO control); higher = more Lgr5 at the plasma membrane, active = hit call of the paper. To be noted: U2OS MarsCy1-Lgr5-EGFP stable; treatment time: overnight; 16 µM; library: Johns Hopkins Clinical Compound Library.
Turning to `CCOc1ccc(NC(=O)CC(C)O)cc1` (stereo not drawn) [Bucetin], the “cell-surface Lgr5 expression” value is 1.29. Next, `CCCCOc1ccc(CC(=O)NO)cc1` [Bufexamac]: 1.82 (active); `CCOc1ccc(NC(C)=O)cc1` [Phenacetin (acetophenetidin)]: 1.24. As for `Cc1c(C)c2c(c(C)c1O)CCC(C)(COc1ccc(CC3SC(=O)NC3=O)cc1)O2` (stereo not drawn) [Troglitazone], the “cell-surface Lgr5 expression” value is 1.09. Then `Oc1cccc(O)c1O` [Pyrogallol], with 1.15. On to `CC(=O)OCC(=O)[C@@]1(O)CC[C@H]2[C@@H]3CCC4=CC(=O)C=C[C@]4(C)[C@@]3(Cl)[C@@H](Cl)C[C@@]21C` [Dichlorisone acetate], for which the “cell-surface Lgr5 expression” value was 1.55 (active). Next, `CC1(C)O[C@@H]2C[C@H]3[C@@H]4CCC5=CC(=O)CC[C@]5(C)[C@@]4(F)[C@@H](O)C[C@]3(C)[C@]2(C(=O)CCl)O1` [Halcinonide]: 1.71 (active). Regarding `CC(=O)OCC(=O)[C@@]1(O)CC[C@H]2[C@@H]3CCC4=CC(=O)CC[C@]4(C)[C@@]3(F)[C@@H](O)C[C@@]21C`, the “cell-surface Lgr5 expression” value is 1.35 (active). Next, `Nc1ccn([C@@H]2CS[C@H](CO)O2)c(=O)n1` [Lamivudine]: 0.724; `COc1cc2c(cc1OC)C(=O)C(CC1CCN(Cc3ccccc3)CC1)C2` (stereo not drawn) [Donepezil hydrochloride]: 0.531; `C[N+](C)(C)CCO.O=C([O-])CC(O)(CC(=O)O)C(=O)O` [Choline dihydrogen citrate]: 0.803. For `CCOC(=O)[C@H](CCc1ccccc1)N[C@@H](C)C(=O)N1Cc2ccccc2C[C@H]1C(=O)O` [Quinapril], the “cell-surface Lgr5 expression” value is 1.13. Next, `O=C([O-])[O-].[Li+].[Li+]` [Lithium carbonate]: 0.278; `N=C(N)NC(=N)NCCc1ccccc1` [Phenformin hydrochloride]: 0.756. Take `O=S(=O)([O-])[O-].[Fe+2]` [Ferrous sulfate]: the “cell-surface Lgr5 expression” value was 0.888.

As for `CCCCOc1cc(C(=O)OCCN(CC)CC)ccc1N` [Benoxinate], the “cell-surface Lgr5 expression” value was 0.987. Then `CCN(CC)CCOc1ccc2c(c1)C(=O)c1cc(OCCN(CC)CC)ccc1-2` [Tilorone dihydrochloride], with 1.62 (active); and `CCCOc1ccc(C(=O)OCCN(CC)CC)cc1N` [Proparacaine], with 1.22; and `Cl.Cl.NCCN` [Ethylenediamine dihydrochloride], with 1.05. Then `COC(=O)[C@H](Cc1ccccc1)NC(=O)[C@@H](N)CC(=O)O` [Aspartame], with 0.834; and `C[C@H](CCC(=O)O)[C@H]1CC[C@H]2[C@@H]3[C@@H](O)C[C@@H]4C[C@H](O)CC[C@]4(C)[C@H]3CC[C@]12C` [Ursodiol (Ursodeoxycholic acid)], with 0.801. Next, `Nc1nc2[nH]cnc2c(=S)[nH]1` [Thioguanine (2-amino,6-mercaptopurine)]: 0.849; `S=c1[nH]cnc2nc[nH]c12` [6-Mercaptopurine monohydrate]: 1.67 (active). Consider `COc1ccc(CN2CCN(C(c3ccc(F)cc3)c3ccc(F)cc3)CC2)c(OC)c1OC` [Lomerizine HCl], for which the “cell-surface Lgr5 expression” value was 1.15. Then `O=C[O-].[Na+]` [Sodium formate], with 0.903; and `C=N[C@@H](C(=O)N[C@@H]1C(=O)N2[C@@H]1SC(C)(C)[C@@H]2C(=O)O)c1ccccc1` [Metampicillin], with 0.953; and `N.N.O=S(=O)(O)O` [Ammonium sulfate], with 0.987.

Turning to `COc1ccc2cc3[n+](cc2c1OC)CCc1cc2c(cc1-3)OCO2` [Berberine], the “cell-surface Lgr5 expression” value was 1.64 (active). With `COc1ccc2cc3[n+](cc2c1OC)CCc1cc2c(cc1-3)OCO2` [Berberine bisulfate], the “cell-surface Lgr5 expression” value is 1.47. As for `O.O.O.O.O.O.[Cl-].[Cl-].[Sr+2]` [Strontium chloride hexahydrate], the “cell-surface Lgr5 expression” value is 1.29. Consider `COc1cccc2c1C(=O)c1c(O)c3c(c(O)c1C2=O)C[C@@](O)(C(=O)CO)C[C@@H]3O[C@H]1C[C@H](N)[C@H](O)[C@H](C)O1` [Doxorubicin], for which the “cell-surface Lgr5 expression” value is 0.634. Then `O=C(Nc1ccc(Cl)cc1)Nc1ccc(Cl)c(Cl)c1` [Trilocarban (3,4,4'-Trichlorocarbanilide, 99%)], with 0.931. Regarding `COc1ccccc1OCC(O)CO` (stereo not drawn) [Guaifenesen (Guaiacol glyceryl ether)], the “cell-surface Lgr5 expression” value was 1.11. Take `C=CCOc1ccccc1OCC(O)CNC(C)C` (stereo not drawn) [Oxprenolol]: the “cell-surface Lgr5 expression” value is 1.42 (active).

`COc1ccccc1OCC(O)CO` (stereo not drawn) [Guaifenesin]: the “cell-surface Lgr5 expression” value is 1.27. Then `CC(C)NCC(O)COc1cccc2ccccc12` (stereo not drawn) [Propranolol], with 1.07; and `COC(=O)CCc1ccc(OCC(O)CNC(C)C)cc1` (stereo not drawn) [Esmolol], with 1.29. Then `Nc1nc(O)c2ncn(CCC(CO)CO)c2n1` [Penciclovir], with 0.791; and `CC(=O)[O-].CC(=O)[O-].[Mg+2]` [Magnesium acetate], with 0.917; and `CN(C(=O)C(Cl)Cl)c1ccc(OC(=O)c2ccco2)cc1` [Diloxanide furoate], with 1.05. For `CC1(C)S[C@@H]2[C@H](NC(=O)C3(N)CCCCC3)C(=O)N2[C@H]1C(=O)O` [Cyclacillin], the “cell-surface Lgr5 expression” value was 0.994. Then `CC(=O)N(O)CCCCCNC(=O)CCC(=O)N(O)CCCCCNC(=O)CCC(=O)N(O)CCCCCN` [Deferoxamine mesylate], with 0.865; and `CCCN(CCC)S(=O)(=O)c1ccc(C(=O)O)cc1` [Probenecid], with 1.01. Then `NS(=O)(=O)c1ccc(C(=O)O)cc1` [Carzenide (4-Carboxybenzenesulfonamide, 97%)], with 1.3 (active); and `Nc1ccc(C(=O)O)cc1` [4-Aminobenzoic acid, sodium salt,99%], with 0.905. Then `Oc1c(I)cc(Cl)c2cccnc12` [Clioquinol], with 1.18; and `CCCCCCN(C)C` [N,N-Dimethylhexylamine], with 1.05; and `O=NN(CCCl)C(=O)NC1CCCCC1` [Lomustine], with 1.37.
